For 40 compounds, Potency results are on record in PubChem BioAssay (Tox21).

Results filed as inconclusive are left out. Entries that show only a call come without a potency. Calls of active or inactive are those of the source. The call rests on the fitted dose curve; in most records, active means well fitted inhibition curve with a large enough effect in the repeat runs; inconclusive means weak or mixed curves; inactive means flat fitted curve, though single readings scatter.

The experiment deals with Luciferin 4-monooxygenase (Photinus pyralis) (UniProt P08659). In words: qHTS assay to identify small molecule inhibitors of firefly luciferase (AID 1224835). Further: nearly all actives have a fitted effect of over 25% in size. The note with it: purified P. pyralis luciferase, luminescence inhibition; series mostly up to 115 µM. From the text: U.S. Tox21 Program National Center for Advancing Translational Sciences [NCATS] NIH Chemical Genomics Center [NCGC] U.S. Environmental Protection Agency [EPA] National Institutes of Environmental Health Sciences [NIEHS] National Toxicology Program [NTP] U.S. Food and Drug Administration [FDA] Tox21 Assay Overview: Firefly (Photinus pyralis) luciferase is one of the most commonly used transcriptional reporters. Firefly luciferase reporter-gene assays are generally considered one of the most sensitive assay types (Wood, 1995; Wood, 1998). However, it was initially observed, in 1991, by Thompson et al., that compounds that resemble the substrates of firefly luciferase (FLuc) can act as competitive inhibitors of the enzyme, and that these compounds, upon interaction with luciferase in the cell, can actually stabilize the protein and increase its half-life. Previous profiling work by other groups to determine the prevalence of compounds that affect FLuc enzymatic activity (PubChem AID 411) identified that ~3% of the MLSMR library (then at ~72K) inhibited FLuc. […] Thus the Tox21 10K library is profiled for activity against FLuc using a biochemical assay of purified FLuc and KM concentrations of FLuc substrates (D-luciferin and ATP).
Luciferin 4-monooxygenase (Photinus pyralis), sequence (P08659 whole entry, looked up): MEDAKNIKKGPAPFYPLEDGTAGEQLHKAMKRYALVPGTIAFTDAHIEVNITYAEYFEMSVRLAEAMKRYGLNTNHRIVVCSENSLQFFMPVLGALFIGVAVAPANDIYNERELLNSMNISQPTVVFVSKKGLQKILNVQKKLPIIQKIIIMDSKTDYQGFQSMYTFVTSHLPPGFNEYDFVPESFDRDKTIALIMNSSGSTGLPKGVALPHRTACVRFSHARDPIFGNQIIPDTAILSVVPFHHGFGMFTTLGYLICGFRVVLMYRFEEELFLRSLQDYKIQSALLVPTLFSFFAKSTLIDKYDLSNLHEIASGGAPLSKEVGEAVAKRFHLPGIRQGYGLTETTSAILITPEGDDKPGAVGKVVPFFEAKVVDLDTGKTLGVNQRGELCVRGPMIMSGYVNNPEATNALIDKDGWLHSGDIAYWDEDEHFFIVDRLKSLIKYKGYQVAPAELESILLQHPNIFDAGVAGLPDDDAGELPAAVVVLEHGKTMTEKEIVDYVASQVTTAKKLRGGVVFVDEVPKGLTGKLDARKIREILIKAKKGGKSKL
These assay plates were then treated with 23nL of compound or DMSO using a Kalypsys pin tool, which allows for delivery of a 6-point interplate titration of each compound to the assay plate (quantitative HTS.) 1 uL of firefly luciferase mix (containing 50 mM Tris acetate, pH 7.6, 0.04 uM P. pyralis luciferase, 0.01% Tween, 0.05% BSA and dH2O) was then delivered by FRD to each well. Luciferase activity was then measured using a ViewLux CCD imager.
Regarding `CCCCOC(=O)CC(CC(=O)OCCCC)(OC(C)=O)C(=O)OCCCC`, the Potency entry is “inactive”.

In the case of `O=c1cc[nH]c(=S)[nH]1`, the Potency result was “inactive”.

In the case of `Cc1ccc(S(=O)(=O)NC(=O)NN2CCCCCC2)cc1`, the Potency result was “inactive”.

Regarding `CC(C)[C@@H]1CC[C@@H](C)C[C@H]1O`, the Potency result is “inactive”.

`CCCCC(CC)COC(=O)/C=C/c1ccc(OC)cc1` (stereo not given): the Potency entry was “inactive”.

For the compound `CC(C)(Oc1ccc(C2CC2(Cl)Cl)cc1)C(=O)O` (stereo not given), the Potency result is “inactive”.

On to `Cc1noc(NS(=O)(=O)c2ccc(N)cc2)c1C`, for which the Potency result was “inactive”.

Turning to `CC(=O)Nc1nnc(S(N)(=O)=O)s1`, the Potency result was “inactive”.

`CCC1(c2ccccc2)C(=O)NCNC1=O`: the Potency result is “inactive”.

In the case of `Nc1ccn([C@H]2CC[C@@H](CO)O2)c(=O)n1`, the Potency entry is “inactive”.

With `C1N2CN3CN1CN(C2)C3`, the Potency result is “inactive”.

With `C[C@]12C=CC(=O)C=C1CC[C@@H]1[C@@H]2[C@@H](O)C[C@@]2(C)[C@H]1CC[C@]2(O)C(=O)CO`, the Potency result was “inactive”.

Consider `CC(O)CO` (stereo not given), for which the Potency entry was “inactive”.

For the compound `CCCC(CCC)C(=O)O`, the Potency result was “inactive”.

For the compound `Cn1cc[nH]c1=S`, the Potency entry is “inactive”.

Take `CCCCCCCCCCCCCCCC(=O)O`: the Potency result was “inactive”.

Take `O=C(O)CCCCC(=O)O`: the Potency entry is “inactive”.

On to `Nc1ccc(C(=O)O)cc1`, for which the Potency result is “inactive”.

In the case of `CCCNC(=O)NS(=O)(=O)c1ccc(Cl)cc1`, the Potency entry was “inactive”.

Take `O=C(C1CCCCC1)N1CC(=O)N2CCc3ccccc3C2C1` (stereo not given): the Potency entry was “inactive”.

Regarding `O=S(=O)(O)c1ccc2cc(O)ccc2c1`, the Potency entry was “inactive”.

Take `O=C(O)CCCCCCCC(=O)O`: the Potency entry was “inactive”.

For the compound `Cc1ccc(C)c(OCCCC(C)(C)C(=O)O)c1`, the Potency result was “inactive”.

For the compound `CCCCC1C(=O)N(c2ccccc2)N(c2ccccc2)C1=O`, the Potency result is “inactive”.

`NC(N)=O`: the Potency entry is “inactive”.

Take `N=C(N)c1ccc(OCCCCCOc2ccc(C(=N)N)cc2)cc1`: the Potency entry is “inactive”.

With `Cc1ccc(O)cc1`, the Potency result was “inactive”.

Take `Cn1c(=O)c2[nH]cnc2n(C)c1=O`: the Potency result was “inactive”.

For `O=C(c1ccccc1)C(O)c1ccccc1` (stereo not given), the Potency result is “inactive”.

As for `COc1ccc2[nH]cc(CCNC(C)=O)c2c1`, the Potency entry was “inactive”.

Consider `OC(Cn1cncn1)(Cn1cncn1)c1ccc(F)cc1F`, for which the Potency result was “inactive”.

For `O=C(O)C(=O)O`, the Potency result is “inactive”.

With `O=c1ccc2ccccc2o1`, the Potency entry was “inactive”.

On to `CC(O)C(=O)O` (stereo not given), for which the Potency entry is “inactive”.

As to `O=C(O)c1cccc([N+](=O)[O-])c1`, the Potency result was “inactive”.

`C/C=C/c1ccc(OC)cc1`: the Potency entry is “inactive”.

In the case of `O=C(O)CCC(=O)O`, the Potency entry is “inactive”.

On to `CC1(C)[C@@H]2CC[C@@]1(C)C(=O)C2`, for which the Potency entry was “inactive”.

With `O=C(O)CS`, the Potency result is “inactive”.

On to `NC(=O)c1cnccn1`, for which the Potency entry is “inactive”.
